Source: PubChem BioAssay (several laboratories)
MCL1-BIM inh: inhibitors of human MCL1 binding to BIM-BH3 peptide. GST-MCL1 / FITC-Bim-BH3 fluorescence polarization. inhibition, % at 10.9 µM. Q07820. AID 2057. 0.68% of 320,000 active;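 active means inhibition above the mean inhibition of all tested compounds plus 3 SD, set per campaign, cut at about 40% in these data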;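 further: higher means more loss of mP so more displacement of Bim peptide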
Target sequence (Q07820 whole entry, looked up): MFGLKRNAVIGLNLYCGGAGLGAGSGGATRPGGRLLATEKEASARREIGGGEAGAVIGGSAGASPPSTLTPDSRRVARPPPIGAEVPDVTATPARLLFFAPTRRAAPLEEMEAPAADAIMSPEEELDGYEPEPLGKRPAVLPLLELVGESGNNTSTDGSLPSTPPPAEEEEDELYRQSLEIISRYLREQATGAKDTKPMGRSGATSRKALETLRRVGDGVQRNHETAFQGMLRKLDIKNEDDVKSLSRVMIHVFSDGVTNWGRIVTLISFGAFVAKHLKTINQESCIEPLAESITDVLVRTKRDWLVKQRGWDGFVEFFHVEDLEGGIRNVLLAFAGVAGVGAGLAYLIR
GLD-1 TGE inh: GLD-1-TGE RNA interaction inhibition (C. elegans). Q17339. purified GLD-1 + fluorescein TGE RNA, fluorescence polarization. inhibition, % at 5.96 µM. 0.44% of 320,000 active;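 active means percent inhibition above a per-plate cutoff, the plate mean of test compounds plus 3 SD, cut at about 30% in these data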
Bim-Mcl-1: human Bim-Mcl-1 interaction inhibition; Q07820; Bead-based flow cytometry, Bim peptide-Mcl-1 binding; inhibition, % at 10 µM; 0.1% of 190,000 active; in the data active means inhibition above about 40%
Mcl1 Bid PPI: disrupts binding of human Mcl-1 to Bid peptide; 0.97% of 220,000 active; inhibition, % at 21.7 µM; AID 1021; TR-FRET Mcl-1/Bid-Dy647 peptide binding, 1536-well;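 active means compounds that cut the binding signal by more than half at the single screening dose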;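 further: His-tagged Mcl-1 with europium anti-His antibody binding Bid BH3 peptide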
Bcl-xL primary: Bcl-xL (human) inhibition; Q07817; GST-Bcl-xL / FITC-Bim BH3 peptide fluorescence polarization; inhibition, % at 10.9 µM; 0.7% of 320,000 active; AID 2129;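 active means inhibition above the mean of all tested compounds plus 3 SD, cutoff set per campaign, cut at about 30% in these data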;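 further: inhibitors lower millipolarization by displacing the labeled peptide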
Target sequence (Q07817 whole entry, looked up): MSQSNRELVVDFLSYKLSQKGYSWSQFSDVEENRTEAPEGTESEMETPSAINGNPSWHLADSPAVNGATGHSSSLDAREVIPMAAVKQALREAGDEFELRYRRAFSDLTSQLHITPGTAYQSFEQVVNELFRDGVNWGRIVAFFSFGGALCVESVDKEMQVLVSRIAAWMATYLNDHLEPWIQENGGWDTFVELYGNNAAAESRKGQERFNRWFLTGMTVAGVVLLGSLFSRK
Mcl1-Noxa inh: disrupts binding of human Mcl-1 to Noxa peptide; Q07820; TR-FRET Mcl-1/Noxa peptide binding, 2 h; inhibition, % at 21.7 µM; 1.5% of 220,000 active; AID 1022;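 active means compounds that cut the protein-peptide binding signal by more than 50% relative to plate controls in a single-dose test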;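 further: His-tagged Mcl-1 with rhodamine Noxa BH3 peptide and terbium anti-His antibody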
A number is an active result; i = inactive; nt = no result given; ! = not active in a repeat. Only some compounds are listed: those with a hit (about 2.3% of all), similar ones and a draw of the others.

SMILES	MCL1-BIM inh	GLD-1 TGE inh	Bim-Mcl-1	Mcl1 Bid PPI	Bcl-xL primary	Mcl1-Noxa inh
COc1ccc(C(=O)Nc2ccc3c(c2)C(=O)NC3=O)cc1	i	i	nt	nt	i	nt
C[N+]1(CCC(=O)c2ccccc2)CCCCC1	i	i	i	56	i	i
COc1ncc(C2=CC(=O)CC(C)(C)C2)cn1	i	i	nt	nt	i	nt
COc1ccc(NCc2ccc([N+](=O)[O-])s2)c(OC)c1	i	i	i	i	i	53
N[C@@H](Cc1cc(I)c(Oc2ccc(O)c(I)c2)c(I)c1)C(=O)O	i	i	i	66!	i	105!
O=C(COC(=O)C1CC(=O)N(Cc2ccco2)C1)c1ccc(OC(=O)c2ccco2)cc1 (centres undefined)	i	i	i	i	i	55.5
CCOC(=O)c1nc(C)nc(Sc2n[nH]c(-c3cc(C(F)(F)F)cc(C(F)(F)F)c3)n2)c1C	i	i	nt	i	i	i
CC(OC(=O)CN1C(=O)NC2(CCCC2)C1=O)c1ccc(F)cc1 (centres undefined)	i	i	nt	nt	i	nt
CN(C)c1ccc(/C=C/C(=O)c2cccc(Br)c2)cc1	i	i	i	i	46	i
CN1CCc2c(sc3c2C(=O)NC(c2cccc(OC(=O)c4cccs4)c2)N3)C1 (centres undefined)	i	i	i	i	i	57.6
O=C(c1cccs1)[C@@H]1[C@@H]2C(=O)N(Cc3ccc4c(c3)OCO4)C(=O)[C@@H]2C2c3ccccc3C=CN21 (some centres undefined)	43.4	39.5	i	i	47.7	i
O=C(COc1ncnc2sccc12)Nc1cccc(S(=O)(=O)N2CCOCC2)c1	i	i	nt	nt	i	nt
CC(OC(=O)c1cccc(S(=O)(=O)N2CCCCCC2)c1)C(=O)Nc1ccc(S(N)(=O)=O)cc1 (centres undefined)	i	i	nt	nt	i	nt
Cc1c(N/C=C(\Cl)C(=O)C(F)(F)F)c(=O)n(-c2ccccc2)n1C	i	i	i	i	i	i
COc1cc(N)c(Cl)cc1C(=O)OCC(=O)NCC1CCCCC1	nt	i	nt	nt	nt	nt
CCCCOC(=O)Nc1ccc(N(C)C)cc1	i	i	i	i	i	74.7
Cc1ccc(-c2csc(Nc3ccc(S(N)(=O)=O)cc3)n2)o1	i	i	i	i	i	64
COc1ccc(CCNC(=O)C/C(C)=N/NC(=O)c2cnccn2)cc1	i	i	nt	nt	i	nt
CCOc1ccc(NC(=O)CCCN2C(=O)C(c3ccccc3)Oc3cccnc32)cc1 (centres undefined)	i	i	nt	nt	i	nt
O=C(c1cccc(Br)c1)N1CCN(S(=O)(=O)N2CCCCCC2)CC1	i	i	nt	nt	i	nt
CCCc1[nH]nc2c1C1(CCN(C(=O)OCc3ccccc3)CC1)C(C#N)=C(N)O2	i	i	i	i	i	i
CCOc1ccccc1-n1nnnc1SCC(=O)NC(=O)NCc1ccco1	i	i	i	i	i	53
CC1=C(C(=O)OCc2ccccc2)C(c2ccccc2[N+](=O)[O-])NC(=O)N1C (centres undefined)	i	i	nt	nt	i	nt
O=C(Nc1ccc(N2CCOCC2)cc1)c1ccc2nc(-c3ccco3)c(-c3ccco3)nc2c1	i	i	i	i	i	i
COC(=O)C(CC(C)C)NC(=O)c1ccc(F)cc1 (centres undefined)	i	i	i	98	i	i
SMILES	MCL1-BIM inh	GLD-1 TGE inh	Bim-Mcl-1	Mcl1 Bid PPI	Bcl-xL primary	Mcl1-Noxa inh
COc1cc2c(cc1NC(=O)CSc1nccn1C)oc1ccccc12	i	i	i	i	i	56.6
O=C(Nc1nccs1)c1ccc(COc2ccc(Cl)cc2)o1	i	i	i	i	i	i
O=c1cc(-c2ccc([N+](=O)[O-])cc2)nc2cc(-c3ccc(F)cc3)[nH]n12	i	i	i	i	i	65
O=C1/C(=C\c2cccnc2)Sc2ccccc21	i	i	i	i	i	i
CC(=O)NNC(=O)CCn1c2c(c3ccccc31)CCCC2	i	i	nt	i	i	i
COc1ccc(NC(=O)CSc2ncnc3c2sc2ccccc23)c(OC)c1	i	i	i	i	i	79.3
Cc1ccc(C2C(C(=O)c3cc4ccccc4o3)=C(O)C(=O)N2CCN2CCOCC2)o1 (centres undefined)	i	i	i	51.2	i	i
O=C(CN1C(=O)C2C3C=CC(C3)C2C1=O)NCCN1CCCc2ccccc21 (centres undefined)	i	i	i	i	i	i
Cn1nc(-c2ccc(Cl)cc2)c2cc(C(=O)NCCN3CCOCC3)sc21	i	i	i	94	i	i
CCN(CC)c1ccc(Nc2nc(-c3cccnc3)cs2)cc1	i	i	nt	nt	i	nt
CC(C)(C)[C@@H]1CCC(=O)N(CC[C@H](Sc2ccc(Br)cc2)c2ccccc2)CC1	nt	i	nt	nt	nt	nt
Cc1sc(NC(=O)CSc2nnc(-c3ccc(F)cc3)o2)c(C#N)c1C	i	i	i	59	i	i
COc1cc(OC)c(OC)cc1/C=N/N(C)c1ccccc1	i	i	i	i	i	i
COc1ccc(CN2CCN(c3ccccn3)CC2)c(OC)c1	i	i	i	56	i	i
COc1cc(/C=C2/SC(N)=NC2=O)ccc1Oc1ccc([N+](=O)[O-])cc1[N+](=O)[O-]	i	i	i	67	i	60
CCNC(=O)N1c2ccc(OCC)cc2C(C)=CC1(C)C	45	68	i	i	48	i
Cc1cc(C)c(NC(=O)COC(=O)C2=COCCO2)c(Cl)c1	i	i	nt	nt	i	nt
CCn1c(-c2ccccc2)csc1=Nc1ccc(O)cc1	i	i	i	i	i	64
Cc1cccc(OCCCC(=O)Nc2ccc(Br)cc2)c1	i	i	i	i	i	i
O=C(Cc1ccc([N+](=O)[O-])cc1)N/N=C/c1cccs1	i	i	nt	nt	i	nt
O=C(/C=C/c1ccco1)Nc1cccc(C(=O)Nc2ccccc2C(=O)O)c1	i	i	nt	i	i	57
O=C(CN(CCc1ccccc1)C(=O)c1csnn1)NC1CCCC1	i	i	i	i	i	i
